LRH-1 inv ag: inverse agonists of human LRH-1 (NR5A2). O00482. HEK293T StAR-luciferase reporter, LRH-1 transfected, 24 h. inhibition, % at 3.6 µM. 0.13% of 360,000 active. AID 602396;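 active means inhibition above the mean inhibition of all tested compounds plus 3 SD, cut at about 73% in these data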;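 further: 0% = DMSO wells and 100% = reporter-only cells lacking LRH-1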
NCOA3 inh: human NCOA3 inhibition | Q9Y6Q9 | HEK293 GAL4-SRC3 luciferase reporter, luminescence | inhibition, % at 3.6 µM | 0.17% of 360,000 active;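 active means inhibition above a per-campaign cutoff, the mean of all compounds plus 3 SD, cut at about 60% in these data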;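 further: 0% = DMSO-treated cells and 100% = gossypol-treated cells at 36 µM; higher means less SRC3-driven luciferase light from the GAL4 reporter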
SRC2 inh: inhibits human steroid receptor coactivator 2; Q15596; HEK293 GAL4-SRC2 luciferase reporter, luminescence; inhibition, % at 9 µM; 0.17% of 370,000 active;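 active means inhibition above the mean inhibition of all tested compounds plus 3 SD, set per campaign, cut at about 52% in these data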;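 further: 0% = DMSO treated cells and 100% = cells given Gossypol at 36 µM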
Gli-Sufu block: blocks Gli-Sufu signaling in a luciferase reporter; Sufu-KO-LIGHT fibroblasts, Gli luciferase reporter luminescence; inhibition, % at 5 µM; 0.74% of 340,000 active;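 active means inhibition above about 55%, limit read from the data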;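 further: 0% = DMSO-treated cells and 100% = wells with medium but no cells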
SRC1 inh: human NCOA1 inhibition | HEK293 GAL4-SRC1 luciferase reporter, luminescence | inhibition, % at 3.6 µM | 0.12% of 360,000 active | AID 588354;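 active means inhibition above the campaign mean plus 3 SD, with each screening campaign given its own cutoff, cut at about 60% in these data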;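 further: 0% = DMSO treated cells and 100% = gossypol at 36 µM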
NR2F2 inh: blocks human COUP-TFII nuclear receptor; inhibition, % at 8.6 µM; AID 686940; P24468; 0.7% of 370,000 active; HEK293T NGFI-A luciferase reporter, luminescence;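 active means inhibition above a per-plate cutoff, mean inhibition of test wells between control levels plus 3 SD, cut at about 38% in these data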;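 further: cells cotransfected with COUP-TFII expression vector driving the NGFI-A reporter; 0% = median of COUP-TF2 test wells and 100% = reporter-only cells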
Target sequence (P24468 whole entry, looked up): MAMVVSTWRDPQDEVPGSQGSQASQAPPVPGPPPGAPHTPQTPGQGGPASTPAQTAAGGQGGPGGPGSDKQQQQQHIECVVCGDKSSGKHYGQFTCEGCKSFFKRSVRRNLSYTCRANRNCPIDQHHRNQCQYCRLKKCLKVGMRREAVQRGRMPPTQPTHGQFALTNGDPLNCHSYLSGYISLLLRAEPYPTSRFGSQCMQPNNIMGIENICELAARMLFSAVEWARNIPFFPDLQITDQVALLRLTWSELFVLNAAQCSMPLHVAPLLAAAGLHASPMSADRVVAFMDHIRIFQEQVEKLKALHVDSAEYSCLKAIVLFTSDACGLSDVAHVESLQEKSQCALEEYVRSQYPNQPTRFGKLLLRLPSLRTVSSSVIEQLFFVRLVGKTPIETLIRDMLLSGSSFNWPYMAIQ
Gli-Sufu confirm: confirmation of Gli-SUFU pathway antagonists | shares compounds with Gli-Sufu block | Sufu-KO-LIGHT cells, Gli luciferase reporter, luminescence | inhibition, % at 5 µM | 40% of 2,500 active;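 active means mean inhibition at 5 µM reaching about 45%, limit read from the data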;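 further: plate controls were DMSO-treated cells for no effect and wells lacking cells for full effect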
SufuKO cytotox: counter-screen for Gli-SUFU antagonists: cytotoxicity | shares compounds with Gli-Sufu block | Sufu-KO-LIGHT cells cytotoxicity, ATP luminescence | cytotoxicity, % at 5 µM | 32% of 2,500 active | AID 651994;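 active means mean cytotoxicity at 5 µM above about 25%, limit read from the data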;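 further: cells exposed to compound overnight for roughly 16 to 18 hours; plate controls were DMSO wells with cells for no effect and medium without cells for full effect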
Wnt3a cs: inhibits Wnt3a reporter, counter-screen for Gli-SUFU antagonists; shares compounds with Gli-Sufu block; Wnt-LIGHT cells, Wnt3a-driven luciferase reporter, luminescence; inhibition, % at 6.25 µM; 20% of 2,500 active;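 active means mean inhibition above about 25%, limit read from the data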
Active calls of the source: *; · = no result shown. Hits are enriched below; roughly 1.3% of the tested compounds scored in any of these assays.

SMILES | LRH-1 inv ag | NCOA3 inh | SRC2 inh | Gli-Sufu block | SRC1 inh | NR2F2 inh | Gli-Sufu confirm | SufuKO cytotox | Wnt3a cs
N#Cc1ccc(/C=C2\CC3(OC(=O)c4ccc(Cl)cc4)CCCN2C3)cc1 (stereo unspecified) | · | · | -19 | · | · | 20 | · | · | ·
Cn1cc(/C=C/c2cc[n+](C)cc2)c2cc(F)ccc21 | 6 | 20 | · | 36 | 5 | · | · | · | ·
Cc1ccc2c(c1)C1CS(=O)(=O)N(Cc3ccc(F)cc3)CN1C2 (stereo unspecified) | · | · | -6 | · | · | 26 | · | · | ·
CCOc1ccc(CN(C)c2ccc(S(=O)(=O)N3CCN(C)CC3)cc2[N+](=O)[O-])cc1OC | 23 | 17 | · | 59* | 7 | · | 25 | 9 | 5
O=C1N(c2cccc3ccccc23)C(c2ccccc2)N2CCCN12 (stereo unspecified) | 0 | 1 | 19 | 81* | 6 | -10 | 14 | 5 | -10
O=C1COc2ccc(-c3csc(=Nc4ccc(OC(F)F)cc4)n3CC3CCCO3)cc2N1 (stereo unspecified) | 22 | 15 | 20 | 1 | 2 | 6 | · | · | ·
Cc1ccc(OCC(=O)N2CCc3ccccc3C2)cc1 | 7 | 2 | -17 | -4 | -15 | -16 | · | · | ·
c1ccc2c(c1)Nc1cc3ccccc3cc1S2 | -24 | -26 | -31 | -32 | -57 | -34 | · | · | ·
O=C(CN1CCOCCOCCOCCOCC1)Nc1ccccc1 | -15 | -17 | -10 | 96* | -15 | -23 | 20 | 8 | -32
COCCN1Cc2cc(C(=O)OC)c3c(c2C1=O)c1cc(OC)ccc1n3C(=O)c1ccccc1 | · | · | 9 | · | · | 18 | · | · | ·
COC(=O)c1ccc(NC(=O)CSc2nc3ccccc3c(=O)[nH]2)cc1 | -7 | 2 | 9 | 4 | -14 | 22 | · | · | ·
O=C(CSc1nc(C2CC2)nc2c1cnn2-c1ccccc1)Nc1c[nH]c(=O)[nH]c1=O | 2 | 6 | 13 | 99* | -42 | 10 | 30 | 2 | 17
Cc1oc(C(C)(C)C)cc1C(=O)Nc1ccc(C(=O)O)cc1 | -181 | -53 | -31 | 1 | -51 | -17 | · | · | ·
Cc1[nH]c2ccccc2c1CCN(Cc1cccs1)C(=O)Nc1cccc2c1OCO2 | · | · | -14 | · | · | -24 | · | · | ·
O=S1(=O)CC(N2CCCC2)CN1 (stereo unspecified) | · | · | 18 | · | · | -2 | · | · | ·
CC1(C)CC(=O)N(c2ccc(Cl)cc2Cl)C(=O)C1 | -7 | -1 | -31 | 68* | 13 | 7 | 7 | 4 | -12
Cc1ccc(C(=O)N2CCN3C(=O)c4ccccc4C23c2ccc(Cl)cc2)cc1 (stereo unspecified) | 23 | -23 | -16 | 56* | -49 | -51 | 61* | 10 | -23
COc1ccc(N2CCc3c(C)nc4c(OC)cc(OC)cc4c32)cc1 | 26 | 19 | -152 | 54 | 3 | -12 | 27 | 5 | -42
CCOc1ccc(OCc2ccc(C(=O)NN)o2)cc1 | -62 | -61 | -50 | -65 | -100 | -43 | · | · | ·
CSC(=S)N/N=C(\C)c1ccccc1 | -4 | -4 | -9 | 72* | 11 | -20 | 34 | 18 | -5
C=CCCN(C(CC(C)C)C(=O)OC)S(=O)(=O)c1cc(Br)ccc1Br (stereo unspecified) | 0 | 21 | 2 | 51 | 11 | -8 | 19 | 22 | 16
COc1ccc(S[C@]2(C(=O)NCC(C)C)CC(=O)N[C@@H]2c2ccc(OC)cc2)cc1 | · | · | -7 | · | · | 4 | · | · | ·
CCCCNC(=O)C1CCN(S(=O)(=O)c2ccc3c(c2)CC(C)N3C(=O)C2CC2)CC1 (stereo unspecified) | 0 | 1 | -2 | 94* | -23 | -11 | 16 | 6 | -16
C[C@H](CCC(=O)N(c1ccccc1)c1ccccc1)CC1CCCCC1 | · | · | -1 | · | · | 13 | · | · | ·
COC(=O)C1CN(CCc2ccccc2)CCS(=O)(=O)N1Cc1ccc(C(F)(F)F)cc1 (stereo unspecified) | · | · | 1 | · | · | 8 | · | · | ·
SMILES | LRH-1 inv ag | NCOA3 inh | SRC2 inh | Gli-Sufu block | SRC1 inh | NR2F2 inh | Gli-Sufu confirm | SufuKO cytotox | Wnt3a cs
O=C(CNS(=O)(=O)c1ccc(Br)s1)N1CCN(c2ccccn2)CC1 | · | · | -1 | · | · | 3 | · | · | ·
Cc1cc(SC#N)cc(C)c1NC(=O)CCl | 44 | -7 | -12 | 51 | -7 | -11 | 46* | 50* | 19
O=C(Nc1ccc2c(c1)OCCO2)C1CC1c1ccccc1 (stereo unspecified) | -76 | -48 | -2 | 12 | -37 | -22 | · | · | ·
O=Nc1c2cc(-c3ccccc3)[nH]nc-2c2ccccc12 | -118 | -57 | -73 | -62 | -93 | -45 | · | · | ·
CN[C@H]1C[C@H]2c3[nH]c4c(-c5ccc6c(c5)OCO6)cccc4c3CCN2C[C@H]1[C@H](C)O | · | · | 7 | · | · | -24 | · | · | ·
Cc1ccc(C2=C(CC(=O)O)C(=O)CC2)cc1 | 2 | 15 | -8 | 55* | 1 | -10 | 29 | 19 | 7
C=CCN1C(=O)[C@@H](CC(=O)NCc2cccs2)[C@]2(C(=O)OC)CCCCC=C12 | · | · | -3 | · | · | 3 | · | · | ·
CC(=O)CC[C@H]1CC[C@]2(CCCN(Cc3nccn3C)C2)O1 | · | · | 9 | · | · | 8 | · | · | ·
CN(C)S(=O)(=O)c1ccc2nnn(O)c2c1 | -19 | -21 | -44 | 59* | -38 | 4 | 15 | 2 | 19
Cc1sc2ncnc(N3CCN(S(=O)(=O)c4ccc(C(C)(C)C)cc4)CC3)c2c1C | 0 | -5 | -21 | 55 | -36 | 7 | 61* | 25* | 16
Cc1cc(Nc2ccc([N+](=O)[O-])cc2)c2ccccc2n1 | -14 | 4 | -2 | 56* | -19 | 14 | 38 | 13 | 3
Cc1cc(C)n(-c2nnc(C)n2/N=C/c2ccco2)n1 | -5 | 8 | 6 | 53 | 1 | -2 | 5 | -1 | 0
COc1ccccc1N1CCN(c2ncc(C(=O)N3CCN(c4cccc(Cl)c4)CC3)c3ccccc23)CC1 | -5 | 7 | -6 | 61* | -21 | 3 | 67* | 23 | 24
CCC(C)(C)NC(=O)C(c1ccccc1Cl)N(C(=O)CCC(=O)Nc1cc(C)on1)c1ccc(NC(C)=O)cc1 (stereo unspecified) | -2 | -14 | -15 | 54 | -39 | 7 | 10 | 28* | -19
O=C(CSCc1ccc(Cl)cc1)N/N=C/c1ccccc1 | -4 | 9 | -31 | 51 | -25 | -5 | 8 | 15 | -3
